Measurements reported in PubChem BioAssay (NCI).
This is part of a sample that, as a whole, favours compounds with a hit. Of some 83,000 tested, about 20% had one in any assay.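 The test compound was applied at a single concentration to cells in 96-well plates for 48 hours, and percent growth was recorded.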 Unmarked numbers belong to inactive results. The source made the active and inactive calls. The calls were made as follows: active = growth percent below 10; inactive = the rest.

Legend:
Experiment in all cases: NCI-60 one-dose screen, 48 h (100 = growth as untreated, 0 = no growth, -100 = all killed)
Conditions in all cases: 10 µM unless noted
NCI-H23 lung = test system: NCI-H23 lung
NCI-H322M lung = test system: NCI-H322M lung
HOP-62 NSCLC = test system: HOP-62 NSCLC
NCI-H460 lung = test system: NCI-H460 lung
HOP-92 NSCLC = test system: HOP-92 NSCLC
NCI-H522 lung = test system: NCI-H522 lung
A549/ATCC NSCLC = test system: A549/ATCC NSCLC
786-0 renal = test system: 786-0 renal
COLO 205 colon = test system: COLO 205 colon
DU-145 prostate = test system: DU-145 prostate
K-562 leukemia = test system: K-562 leukemia
MALME-3M melanoma = test system: MALME-3M melanoma
MDA-MB-231 breast = test system: MDA-MB-231 breast
RXF 393 renal = test system: RXF 393 renal
SF-268 CNS = test system: SF-268 CNS
SF-539 CNS = test system: SF-539 CNS
UACC-257 melanoma = test system: UACC-257 melanoma
M14 melanoma = test system: M14 melanoma
HCT-15 colon = test system: HCT-15 colon
SF-295 CNS = test system: SF-295 CNS

Row | SMILES | growth (NCI-H23 lung) | growth (NCI-H322M lung) | growth (HOP-62 NSCLC) | growth (NCI-H460 lung) | growth (HOP-92 NSCLC) | growth (NCI-H522 lung) | growth (A549/ATCC NSCLC) | growth (786-0 renal) | growth (COLO 205 colon) | growth (DU-145 prostate) | growth (K-562 leukemia) | growth (MALME-3M melanoma) | growth (MDA-MB-231 breast) | growth (RXF 393 renal) | growth (SF-268 CNS) | growth (SF-539 CNS) | growth (UACC-257 melanoma) | growth (M14 melanoma) | growth (HCT-15 colon) | growth (SF-295 CNS)
1 | CCOc1ccccc1CN1CCc2nc3cc(C(C)(C)C)[nH]n3c(=O)c2C1 | 97% | 101% | 99.6% | 107% | 112% | 77.1% | 112% | 90.8% | 112% | 115% | 87.2% | 107% | 92.3% | 93.5% | 105% | 93.7% | 108% | 91.6% | 97.4% | –
2 | O=C(NC1CCN(Cc2ccccc2)CC1)c1cc(C(=O)NC2CCN(Cc3ccccc3)CC2)cc(C(=O)NC2CCN(Cc3ccccc3)CC2)c1 | 77.2% | 90.3% | 58.7% | 91.8% | 54.3% | -67.7% (active) | 39.8% | 100% | 108% | 93.4% | 64.6% | 77.9% | 90.3% | 60.1% | 71.4% | 90.5% | 81.2% | 83.2% | 78.2% | –
3 | O=c1oc2ccc(I)cc2c(=O)n1-c1ccc(Br)cc1F | 5.56% (active) | 5.24% (active) | -11.7% (active) | 2.84% (active) | -11.7% (active) | -10% (active) | 7.12% (active) | 4.56% (active) | 50.3% | 16.6% | 7.02% (active) | -26.7% (active) | -21.2% (active) | 3.07% (active) | 9.55% (active) | 4.36% (active) | -13.6% (active) | -0.737% (active) | -7.61% (active) | -58.1% (active)
4 | CC(=O)c1ccc2oc(=O)n(Cc3ccc(C#N)cc3)c(=O)c2c1 | 103% | 100% | 103% | 106% | 95.2% | 99.5% | 103% | 103% | 114% | 111% | 117% | 96.9% | 107% | 114% | 99.1% | 96.8% | 108% | 108% | 98.9% | 99.1%
5 | COc1ccc(C(O)(CCC(C)C)C(CN2CCOCC2)c2ccc(Cl)cc2)cc1 (stereo unspecified) | 74.6% | 88.3% | 63.6% | 86.8% | 77.8% | -16.9% (active) | 62.4% | 73.3% | 76.4% | 73.8% | 15.3% | 39.2% | 68.5% | 88.3% | 80.2% | 64.7% | 69.4% | 37.1% | 35.6% | –
6 | Cc1c(-c2noc(-c3ccc([N+](=O)[O-])cc3)n2)no[n+]1[O-] | 86% | 88.4% | 86.1% | 103% | 85.2% | 102% | 111% | 99.5% | 113% | 99.9% | 93.7% | 99.5% | 95.4% | 102% | 92.6% | 97.4% | 106% | 93.8% | 93.1% | 99.9%
7 | CCN1C(=O)N(CC)C2Nn3c(s/c(=C4\C(=O)N(C(C)C)c5ccccc54)c3=O)=NC21 (stereo unspecified) | 36.6% | 61.3% | 51.8% | 21.3% | 13.9% | 27.2% | 30.4% | 49.1% | 7.65% (active) | 38% | 13.8% | 71.4% | 24% | 44.5% | 51.8% | 11.5% | 28.9% | 21.9% | 22.3% | 19%
8 | COc1cc(OC)cc(N2C(=O)N(Cc3ccc(C(C)(C)C)cc3)c3ccccc3S2(=O)=O)c1 | 82.8% | 83.3% | 95.2% | 93.9% | 56.1% | 76.9% | 93.3% | 73.7% | 83.6% | 96.2% | 33.3% | 64% | 77.4% | 60.2% | 89% | 87.2% | 105% | 85.2% | 67.9% | –
